According to PubChem BioAssay (NCATS):
Results filed as inconclusive are left out. A call without a number means that no potency is given here. Active and inactive are the calls of the source. The call rests on the fitted dose curve; in most records, active means well fitted curve in the direction sought with a large enough effect; inconclusive means small, poorly fitted or top-dose-only effect, or another doubt; inactive means no such curve, though single readings can be large; an effect the other way counts as inactive or inconclusive.

Tested on: not listed separately
Test: NCATS anti-infectives library activity on HEK293 viability as a counter-qHTS vs the C. elegans viability qHTS (AID 1745854)
Conditions: HEK293 viability counter-screen; series mostly up to 41.8 µM
How it was run: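 HEK293 cells, 1500 per well, exposed 24 hr at 37C in 5% CO2 to compounds in a 1:5 titration, up to 41.7 uM final. Viability read as CellTiter-Glo luminescence after 10 min at room temperature.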

Compound | outcome
Fc1ccccc1-c1nc2ccn(Cc3ccc(-c4ccc(C(F)(F)F)cc4C(F)(F)F)nn3)cc-2n1 | inactive
Cc1noc2c1-c1ccccc1C(c1ccc(Cl)cc1)=N[C@H]2CC(N)=O | inactive
OCC1=C[C@@H](O)[C@@H]2C=CO[C@@H](O[C@@H]3O[C@H](CO)[C@@H](O)[C@H](O)[C@H]3O)[C@H]12 | inactive
COc1cccc2c1c(O)c(C(=O)N(C)c1ccc(C(F)(F)F)cc1)c(=O)n2C | inactive
NCCCCN(Cc1nc2ccccc2[nH]1)[C@H]1CCCc2cccnc21 | inactive
CCCC(C(=O)O)c1c(C)nc2ccc(Cl)cc2c1-c1ccccc1 (stereo unspecified) | inactive
COc1cnc(-n2cnc(C)n2)c2[nH]cc(C(=O)C(=O)N3CCN(C(=O)c4ccccc4)CC3)c12 | inactive
CCCCOc1nc(N)c2c(n1)N(Cc1cccc(CN3CCCC3)c1)CC(=O)N2 | inactive
Cc1cc(OCCN2CCOCC2)nn1-c1ccc2ccccc2c1 | inactive
COC(=O)C1=CO[C@@H](O[C@@H]2O[C@H](CO)[C@@H](O)[C@H](O)[C@H]2O)[C@@H]2C(CO)=CC[C@H]12 | inactive
O=C(O)c1cc(C(F)(F)F)ccc1N1CC[C@H](OCc2ccccn2)C1 | inactive
CCc1nn(CCO)c(CC)c1Oc1cc(C#N)cc(C#N)c1 | inactive

Target: Glutathione peroxidase 1 (Homo sapiens) (UniProt P07203)
Test: Primary qHTS Assay for Inhibitors of Recombinant Selenoprotein Glutathione Peroxidase 1 (GPX1) (AID 1845191); further: nearly all actives have a fitted effect of over 65% in size
Conditions: recombinant GPX1, GR-coupled NADPH fluorescence, 15 min; series mostly up to 27.7 µM
How it was run: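 GR-coupled assay: compounds preincubated 30 min at room temperature with GPX1, then reaction started with CHP; final 10 nM GPX1, 1 mM GSH, 0.5 mM CHP, 0.5 mM NADPH, 100 nM GR, 0.01% BSA, pH 7.5 Tris buffer. NADPH fluorescence (340/450 nm) read at 0 and 15 min.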

Chain of Glutathione peroxidase 1 (Homo sapiens) (P07203 whole entry, looked up): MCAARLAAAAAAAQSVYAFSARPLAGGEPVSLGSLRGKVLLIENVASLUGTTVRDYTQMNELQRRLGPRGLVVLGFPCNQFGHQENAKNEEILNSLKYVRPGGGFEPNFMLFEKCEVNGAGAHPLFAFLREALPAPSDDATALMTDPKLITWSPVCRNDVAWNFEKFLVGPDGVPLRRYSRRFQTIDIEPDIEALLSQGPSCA

Compound | Potency
Fc1ccccc1-c1nc2ccn(Cc3ccc(-c4ccc(C(F)(F)F)cc4C(F)(F)F)nn3)cc-2n1 | inactive
COc1cncc(C#Cc2ccccn2)c1 | inactive
CC(=O)O[C@H]1[C@H](OC(=O)C(C)C)[C@]2(C)OC3(CC[C@]2(C)[C@H]2CCC[C@]4(CO4)[C@]12C)COC(=O)C3 (stereo partly specified) | inactive
Cc1cc(C)c2nc(-c3ccccn3)cc(C(=O)Nc3ccc(S(=O)(=O)Nc4onc(C)c4C)cc3)c2c1 | inactive
Cc1noc2c1-c1ccccc1C(c1ccc(Cl)cc1)=N[C@H]2CC(N)=O | inactive
CC(C)c1cc2c(c(O)c1O)[C@@]13CCCC(C)(C)C1[C@@H](O)[C@@H]2OC3=O (stereo partly specified) | inactive
Cn1c2ccc(NC(=O)c3ccccc3)cc2c(=O)n2nc(C(=O)O)cc12 | inactive
COc1c(-c2ccc(O)cc2)cc(OC)c2c1oc1cc(O)c(OC3OC(CO)C(O)C3O)cc12 (stereo unspecified) | inactive
CCOC(=O)c1ccc(NC2CCCCC2)c(N)c1 | inactive
C[C@]12CC[C@@H]3c4ccc(O)cc4CC[C@H]3[C@@H]1C[C@@H](O[C@@H]1O[C@H](C(=O)O)[C@@H](O)[C@H](O)[C@H]1O)[C@@H]2O | inactive
OCC1=C[C@@H](O)[C@@H]2C=CO[C@@H](O[C@@H]3O[C@H](CO)[C@@H](O)[C@H](O)[C@H]3O)[C@H]12 | inactive
COc1cccc2c1c(O)c(C(=O)N(C)c1ccc(C(F)(F)F)cc1)c(=O)n2C | inactive
COc1ccc(-c2ccn(CC[C@](C)(C(=O)NO)S(C)(=O)=O)c(=O)c2)c(F)c1 | inactive
NCCCCN(Cc1nc2ccccc2[nH]1)[C@H]1CCCc2cccnc21 | inactive
CCCC(C(=O)O)c1c(C)nc2ccc(Cl)cc2c1-c1ccccc1 (stereo unspecified) | inactive
COc1cnc(-n2cnc(C)n2)c2[nH]cc(C(=O)C(=O)N3CCN(C(=O)c4ccccc4)CC3)c12 | inactive
CCOc1ccc(-c2cc(NC(=O)c3c(F)cccc3F)c(C(=O)O)s2)cc1 | inactive
O=C(OCC1=C[C@@H](O)[C@@H]2C=CO[C@@H](O[C@@H]3O[C@H](CO)[C@@H](O)[C@H](O)[C@H]3O)[C@H]12)c1ccc(O)cc1 | inactive
CC(=O)O[C@@H]1C[C@@H](C)[C@](O)(CCC2=CC(=O)OC2)[C@@]2(C)CCCC(C)(C)C12 (stereo partly specified) | inactive
N#Cc1cccc(-c2nc(-c3cccnc3)no2)c1 | inactive
CCN=C1N[C@@H]2[C@@H](O)[C@H](O)[C@@H](CO)O[C@@H]2S1 | inactive
O=C(Nc1ccccc1)Nc1ccc(-c2ccc(C(=O)C3CCCC3C(=O)O)cc2)cc1 (stereo unspecified) | inactive
CCOc1nc2c(N)ncnc2n1CC | inactive
CCCCOc1nc(N)c2c(n1)N(Cc1cccc(CN3CCCC3)c1)CC(=O)N2 | inactive
CC(C)(O)C1OC1C1=CC(=O)C2(C)OC2C1O (stereo unspecified) | inactive
Cc1cc(OCCN2CCOCC2)nn1-c1ccc2ccccc2c1 | inactive
COc1cc(O)c(C(=O)O)c(CCc2ccccc2)c1 | inactive
CC(C)c1ccc2c(c1)CCC1[C@](C)(C(=O)O)CCC[C@]21C (stereo partly specified) | inactive
O=C(O)c1cc(C(F)(F)F)ccc1N1CC[C@H](OCc2ccccn2)C1 | inactive
